Results filed as inconclusive are left out. Entries that show only a call come without a potency. A number with no mark means an inactive call. The source made the active and inactive calls. Calls follow the shape of the dose curve; as a rule, active = well fitted curve in the direction sought with a large enough effect; inconclusive = small, poorly fitted or top-dose-only effect, or another doubt; inactive = no such curve, though single readings can be large; an effect the other way counts as inactive or inconclusive.
How the values were obtained:
[1] = biological target: Rap guanine nucleotide exchange factor 3 (Homo sapiens) (UniProt O95398); assay: Confirmatory qHTS for antagonist of cAMP-regulated guanine nucleotide exchange factor 3 (EPAC1) (AID 1645880); settings: EPAC1 Rap1B-BODIPY-GDP exchange, fluorescence; series mostly up to 115 µM; also: nearly all actives have a fitted effect of over 55% in size; also: potency is read from the fitted curve at half-maximal effect
How it was run: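 Released BODIPY-GDP fluoresces less than Rap1-bound BODIPY-GDP; the signal is followed at 480/540 nm at 5-min intervals over 30 min, after 5 min at room temperature. Reactions contain 100 nM EPAC1, 250 nM RAP1B-BODIPY-GDP and 50 uM GDP; results are normalized to ATA and DMSO.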

[2] = biological target: Rap guanine nucleotide exchange factor 3 (Homo sapiens) (UniProt O95398); assay: Confirmatory qHTS for agonist of cAMP-regulated guanine nucleotide exchange factor 3 (EPAC1) (AID 1645881); settings: EPAC1 Rap1B BODIPY-GDP exchange fluorescence; series mostly up to 154 µM; also: nearly all actives have a fitted effect of over 75% in size; also: potency is read from the fitted curve at half-maximal effect;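 as to activation: EPAC1 catalysed release of BODIPY-GDP from Rap1B seen as fluorescence loss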
[3] = biological target: Rap guanine nucleotide exchange factor 4 (Homo sapiens) (UniProt Q8WZA2); assay: Confirmatory qHTS for agonist of cAMP-regulated guanine nucleotide exchange factor 4 (EPAC2) (AID 1645884); settings: EPAC2 GEF activity, Rap1B-BODIPY-GDP fluorescence; series mostly up to 154 µM;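 also: nucleotide exchange releases bodipy-GDP from Rap1 and this lowers its fluorescence; nearly all actives have a fitted effect of over 65% in size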; also: potency is read from the fitted curve at half-maximal effect
[4] = biological target: Rap guanine nucleotide exchange factor 4 (Homo sapiens) (UniProt Q8WZA2); assay: Confirmatory qHTS for antagonist of cAMP-regulated guanine nucleotide exchange factor 4 (EPAC2) (AID 1645885); settings: EPAC2 Rap1B-BODIPY-GDP exchange fluorescence, biochemical; series mostly up to 12.7 µM; also: nearly all actives have a fitted effect of over 25% in size; also: potency is read from the fitted curve at half-maximal effect
[5] = biological target: Rap guanine nucleotide exchange factor 3 (Homo sapiens) (UniProt O95398); assay: Counterscreen qHTS for antagonist of cAMP-regulated guanine nucleotide exchange factor 3 (EPAC1) (AID 1645888); settings: Rap1B-BODIPY-GDP nucleotide exchange, fluorescence; series mostly up to 154 µM
How it was run: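 Rap1B-BODIPY-GDP 250 nM + GDP 50 uM; cpds 7-pt, final 9.74 nM–152 uM (activator mode) or from 7.32 nM upwards (inhibitor mode); RT; FI 480/540 nm at 5 and 30 min, then ± cAMP, reread.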

Rap guanine nucleotide exchange factor 4 (Homo sapiens), sequence (Q8WZA2 whole entry, looked up): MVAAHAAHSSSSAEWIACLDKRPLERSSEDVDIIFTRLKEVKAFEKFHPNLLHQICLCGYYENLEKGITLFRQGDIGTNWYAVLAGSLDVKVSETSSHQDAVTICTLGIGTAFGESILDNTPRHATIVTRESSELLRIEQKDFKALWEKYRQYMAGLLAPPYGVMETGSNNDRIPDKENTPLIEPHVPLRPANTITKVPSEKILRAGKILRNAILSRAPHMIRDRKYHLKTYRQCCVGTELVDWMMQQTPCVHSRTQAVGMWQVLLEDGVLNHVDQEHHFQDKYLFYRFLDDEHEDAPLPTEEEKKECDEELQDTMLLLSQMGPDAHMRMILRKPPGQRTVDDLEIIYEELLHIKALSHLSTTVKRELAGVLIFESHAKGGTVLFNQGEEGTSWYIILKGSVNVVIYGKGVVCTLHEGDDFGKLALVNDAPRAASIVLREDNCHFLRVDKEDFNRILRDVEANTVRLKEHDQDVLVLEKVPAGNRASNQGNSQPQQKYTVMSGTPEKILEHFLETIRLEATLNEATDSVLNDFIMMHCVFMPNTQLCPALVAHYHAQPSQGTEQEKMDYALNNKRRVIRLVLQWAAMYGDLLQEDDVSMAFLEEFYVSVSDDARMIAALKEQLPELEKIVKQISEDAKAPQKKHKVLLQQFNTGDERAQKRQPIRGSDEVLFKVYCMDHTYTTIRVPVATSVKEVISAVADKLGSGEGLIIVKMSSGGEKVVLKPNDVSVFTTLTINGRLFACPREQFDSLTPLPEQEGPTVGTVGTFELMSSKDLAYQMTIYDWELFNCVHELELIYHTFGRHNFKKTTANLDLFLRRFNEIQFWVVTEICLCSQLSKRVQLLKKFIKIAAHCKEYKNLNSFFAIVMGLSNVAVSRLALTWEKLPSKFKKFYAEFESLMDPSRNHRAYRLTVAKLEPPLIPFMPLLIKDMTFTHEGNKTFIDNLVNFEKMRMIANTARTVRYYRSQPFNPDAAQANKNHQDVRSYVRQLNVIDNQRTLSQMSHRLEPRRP
Rap guanine nucleotide exchange factor 3 (Homo sapiens), sequence (O95398 whole entry, looked up): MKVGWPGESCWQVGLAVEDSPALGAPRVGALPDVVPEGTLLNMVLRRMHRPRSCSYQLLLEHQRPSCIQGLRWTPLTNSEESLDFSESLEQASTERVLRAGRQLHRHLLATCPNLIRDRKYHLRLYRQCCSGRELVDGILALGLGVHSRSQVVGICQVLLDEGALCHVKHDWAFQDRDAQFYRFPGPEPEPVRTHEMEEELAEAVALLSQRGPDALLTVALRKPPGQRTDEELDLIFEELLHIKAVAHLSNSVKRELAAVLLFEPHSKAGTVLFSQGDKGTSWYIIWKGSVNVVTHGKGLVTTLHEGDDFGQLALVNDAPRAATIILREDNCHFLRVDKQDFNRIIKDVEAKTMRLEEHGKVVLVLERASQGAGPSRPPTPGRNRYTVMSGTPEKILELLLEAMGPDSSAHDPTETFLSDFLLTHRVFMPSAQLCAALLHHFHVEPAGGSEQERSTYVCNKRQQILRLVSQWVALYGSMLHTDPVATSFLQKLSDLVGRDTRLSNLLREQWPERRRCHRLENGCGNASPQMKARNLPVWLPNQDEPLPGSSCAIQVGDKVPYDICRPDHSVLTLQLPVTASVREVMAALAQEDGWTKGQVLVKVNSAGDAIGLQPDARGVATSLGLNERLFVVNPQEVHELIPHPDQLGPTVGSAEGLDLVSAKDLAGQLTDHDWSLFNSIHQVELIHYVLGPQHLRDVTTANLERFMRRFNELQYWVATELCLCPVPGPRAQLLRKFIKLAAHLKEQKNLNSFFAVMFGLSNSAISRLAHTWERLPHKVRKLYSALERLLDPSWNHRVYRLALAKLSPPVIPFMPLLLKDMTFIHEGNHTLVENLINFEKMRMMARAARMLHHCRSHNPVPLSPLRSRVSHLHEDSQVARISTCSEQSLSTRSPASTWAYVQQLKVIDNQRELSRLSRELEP

Structure (SMILES) | Potency [1] | Potency [2] | Potency [3] | Potency [4] | Potency [5] | activation [3] | activity change, negative = inhibition [5]
CCOCCCn1c(SCC(=O)Nc2cccc(OC)c2)nc2ccccc2c1=O | inactive | inactive | inactive | inactive | inactive | – | –
CC1Cc2nc(SCC(=O)OCc3ccccc3)n(C)c(=O)c2S1 (stereo not given) | inactive | inactive | – | inactive | – | 3.71% [at 17.1 µM, percent relative to cAMP agonist control] | 9.81% [at 30.8 µM]
Cc1cccc(N=C2NC(=O)/C(=C/C=C/c3ccco3)S2)c1C | 9.53 µM (active) | inactive | inactive | inactive | inactive | – | –
O=C(CSc1nnc(SCc2ccccc2)s1)N/N=C/C=C/c1ccco1 | 12.6 µM (active) | inactive | – | inactive | – | 3.41% [at 17.1 µM, percent relative to cAMP agonist control] | -6.93% [at 30.8 µM]
O=C1NC(=Nc2ccccc2)S/C1=C\C=C\c1ccco1 | 16.9 µM (active) | inactive | inactive | inactive | inactive | – | –
Cc1ccccc1CNC(=O)CCC(=O)N1CCSc2ccccc21 | inactive | inactive | inactive | inactive | inactive | – | –
Cc1cc(C)cc(-c2nnc(SCc3ccc(C(=O)O)cc3)o2)c1 | inactive | inactive | – | inactive | – | 0% [at 17.1 µM, percent relative to cAMP agonist control] | -19.9% [at 30.8 µM]
Cc1ccc(C2C(C#N)=C3N=C(N)c4ccccc4N3C3=C2C(=O)CCC3)cc1 (stereo not given) | inactive | inactive | – | inactive | – | 5.16% [at 17.1 µM, percent relative to cAMP agonist control] | -7.3% [at 30.8 µM]
CCOC(=O)C1CCCCN1C(=O)c1oc2c(Cl)cc(C)cc2c1C (stereo not given) | inactive | inactive | inactive | inactive | inactive | – | –
O=C1N=c2ccccc2=C1c1sc(Nc2ccc(O)cc2)nc1O | 30.1 µM (active) | inactive | inactive | inactive | inactive | – | –
CCC(C(=O)OCC(=O)Nc1cc(C)ccc1OC)c1ccccc1 (stereo not given) | inactive | inactive | – | inactive | – | 3.82% [at 17.1 µM, percent relative to cAMP agonist control] | -13% [at 30.8 µM]
COc1ccc(OCC(=O)NCCC2=CCCCC2)c([N+](=O)[O-])c1 | inactive | inactive | – | inactive | – | 7.73% [at 17.1 µM, percent relative to cAMP agonist control] | -6.06% [at 30.8 µM]
Cc1ccc(NC(=O)Cn2nc(C)c3nn(-c4ccc(Cl)cc4)c(C)c3c2=O)cc1F | inactive | inactive | inactive | inactive | inactive | – | –
Cc1ccc(S(=O)(=O)Nc2cccc(C(=O)NCC(c3ccco3)N3CCCCC3)c2)cc1F (stereo not given) | inactive | inactive | inactive | inactive | inactive | – | –
O=C1C(c2ccccc2)=[N+]([O-])c2ccccc21 | inactive | inactive | inactive | inactive | inactive | – | –
CC1CN(S(=O)(=O)c2cccc(C(=O)Nc3ccccc3N3CCOCC3)c2)CC(C)O1 (stereo not given) | inactive | inactive | – | inactive | – | 3.24% [at 17.1 µM, percent relative to cAMP agonist control] | -5.5% [at 30.8 µM]
CCCCn1c(CN2CCOCC2)nc2c1c(=O)n(C)c(=O)n2C | inactive | inactive | inactive | inactive | inactive | – | –
Cc1ccc(C)c(N(C)C(=O)c2cn(C)c(=O)c3ccccc23)c1 | inactive | inactive | inactive | inactive | inactive | – | –
Cc1cc(C)c(S(=O)(=O)N2CCCCC2CCNC(=O)C(=O)NCC2CCCO2)c(C)c1 (stereo not given) | inactive | inactive | – | inactive | – | 2.27% [at 17.1 µM, percent relative to cAMP agonist control] | 6.58% [at 30.8 µM]
Oc1ccc(N=Cc2c(O)ccc3ccccc23)cc1 | inactive | inactive | – | inactive | – | 11.7% [at 17.1 µM, percent relative to cAMP agonist control] | -17% [at 30.8 µM]
CC1(C(=O)NS(=O)(=O)c2cccc(Cl)c2)CCN1C(=O)C1(c2ccc(Cl)cc2)CC1 (stereo not given) | 31.6 µM (active) | inactive | – | inactive | – | 2.34% [at 17.1 µM, percent relative to cAMP agonist control] | -16.3% [at 30.8 µM]
Cc1cc(/C=N/NC(N)=S)c(O)c(/C=N/NC(N)=S)c1 | inactive | 44.7 µM (active) | 50.1 µM (active) | inactive | inactive | – | –

Structure (SMILES) | Potency [1] | Potency [2] | Potency [3] | Potency [4] | Potency [5] | activation [3] | activity change, negative = inhibition [5]
CCOC(=O)C1=C(C)Nc2nnnn2C1c1ccc(OC)c(Br)c1 (stereo not given) | inactive | inactive | – | inactive | – | 8.47% [at 17.1 µM, percent relative to cAMP agonist control] | 1.39% [at 30.8 µM]
COc1ccccc1C(=O)NC(=O)Cn1nc(C)c([N+](=O)[O-])c1C | inactive | inactive | – | inactive | – | 4.27% [at 17.1 µM, percent relative to cAMP agonist control] | 11.7% [at 30.8 µM]
CC(C(=O)NC1CC(C)(C)NC(C)(C)C1)c1ccc([N+](=O)[O-])cc1 (stereo not given) | inactive | inactive | inactive | inactive | inactive | – | –
Cc1ccc2nc(NC(=O)CSc3nc(=O)n(CCCN(C)C)c4c3CCC4)sc2c1 | inactive | inactive | – | inactive | – | 2.81% [at 17.1 µM, percent relative to cAMP agonist control] | -5.22% [at 30.8 µM]
Cc1ccc(C)c(-c2ccc(=O)n(Cc3cccc(Br)c3)n2)c1 | inactive | inactive | inactive | 19 µM (active) | inactive | – | –
CC1(C)OCC(C2CC(c3ccccc3)NS(=O)(=O)O2)O1 (stereo not given) | inactive | inactive | inactive | inactive | inactive | – | –
CSCCC(NC(=O)c1ccc(Cl)cc1)C(=O)OCC(=O)NCc1ccco1 (stereo not given) | inactive | inactive | – | inactive | – | 0.694% [at 17.1 µM, percent relative to cAMP agonist control] | -13% [at 30.8 µM]
O=C(O)c1ccccc1NS(=O)(=O)c1ccc(NN=Cc2ccc(F)cc2)c([N+](=O)[O-])c1 | 26.9 µM (active) | inactive | inactive | inactive | inactive | – | –
O=C(COC(=O)c1nc(Cl)ccc1Cl)c1ccccc1Cl | inactive | inactive | inactive | inactive | inactive | – | –
O=C(NN1C(=O)/C(=C/c2ccc(O)c(O)c2)SC1=S)c1ccccc1 | 7.57 µM (active) | inactive | inactive | inactive | inactive | – | –
O=S(c1ccc2ccccc2c1)c1cnns1 (stereo not given) | inactive | inactive | inactive | inactive | inactive | – | –
CS(=O)(=O)Nc1ccc(C2=NN(C(=O)c3cccc(F)c3)C(c3cccs3)C2)cc1 (stereo not given) | inactive | inactive | inactive | inactive | inactive | – | –
Cc1cc(C)c(-c2c(N)cc(Br)cc2Br)c(N)c1 | inactive | inactive | inactive | inactive | inactive | – | –
COc1ccc(S(=O)(=O)N2CCC[C@H]2C(=O)N2CCC[C@H]2C(=O)N[C@@H](C)c2ccccc2)cc1C | inactive | inactive | – | inactive | – | 1.42% [at 17.1 µM, percent relative to cAMP agonist control] | 6.49% [at 30.8 µM]
O=C(NCCN1CCCC1)C(c1ccccc1)c1ccccc1 | inactive | inactive | inactive | inactive | inactive | – | –
CCN(CCNC(=O)C1CCN(S(=O)(=O)c2cccc3cccnc23)CC1)c1ccccc1 | inactive | inactive | inactive | inactive | inactive | – | –
CCC(=Cc1ccccc1OC)c1ccncc1 | inactive | inactive | inactive | inactive | inactive | – | –
CCc1ccc(NC(=O)CSc2nnc(Cc3cccn3C)n2-c2ccc(OC)cc2)cc1 | inactive | inactive | – | inactive | – | 15.3% [at 17.1 µM, percent relative to cAMP agonist control] | -10.1% [at 30.8 µM]
Cc1cc(NS(=O)(=O)c2ccc(NC(=O)Cc3ccc(Cl)c(Cl)c3)cc2)no1 | inactive | inactive | inactive | inactive | inactive | – | –
COC(=O)c1cc2oc(C)cc2n1Cc1cccc(Cl)c1 | inactive | inactive | inactive | inactive | inactive | – | –
COC(=O)C1=NNCC12CC(=O)N(c1ccc(Br)cc1)C2=O (stereo not given) | inactive | inactive | inactive | inactive | inactive | – | –

From PubChem BioAssay (NCATS)
